For experiment [1], the system named is NIH3T3. Briefly: Cytotoxic Profiling of Annotated Libraries Using Quantitative High-Throughput Screening (AID 1296008). Note: nearly all actives have a fitted effect of over 60% in size. Note: potency is the fitted concentration of half-maximal effect. The following applies: Five cell lines viability, CellTiter-Glo ATP luminescence, 48-72 h; max response: stronger effect = lower value. The gist of the method: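 Compounds were pin-transferred onto cells and incubated 48 or 72 hr at 37 degree Celsius, 95% humidity. CellTiter-Glo was added, plates sat 10 min at room temperature, then ATP-coupled luminescence was imaged as the viability read-out.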

A further experiment has as its system HACAT. The experiment can be described thus: qHTS assay to identify novel small-molecules to repurpose for Merkel cell carcinoma treatment (AID 1296009). Note: nearly all actives have a fitted effect of over 60% in size. Note: potency is the fitted concentration of half-maximal effect. The following applies: MCC and control cell lines, CellTiter-Glo viability, 72 h; at 44.8 µM (top of the series) unless noted. The gist of the method: (§1)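 Cells exposed to NPC (8-point) and MIPE (11-point) compound dilutions for 72 hr at 37 degree celsius; viability read by CellTiter-Glo luminescence, normalized to no-cell and DMSO in-plate controls.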

Experiment [2] deals with HEK293T. Described as above. Conditions: MCC and control cell lines, CellTiter-Glo viability, 72 h; at 44.8 µM (top of the series). The gist of the method: as §1
In another experiment the test system is MCC-13. The experiment is described as above. The following applies: MCC and control cell lines, CellTiter-Glo viability, 72 h; series mostly up to 46 µM. In short, it runs like this:
as §1

The subject of another experiment is MCC-26. Described as above. The following applies: MCC and control cell lines, CellTiter-Glo viability, 72 h; series mostly up to 46 µM. The gist of the method: as §1
The test system of the next experiment is MKL-1. The description is as above. The following applies: MCC and control cell lines, CellTiter-Glo viability, 72 h; series mostly up to 46 µM. The gist of the method: as §1
The next experiment has as its system MKL-2. Described as above. Conditions: MCC and control cell lines, CellTiter-Glo viability, 72 h; series mostly up to 46 µM. In short, it runs like this:
as §1

Another experiment concerns UISO. The experiment is described as above. The following applies: MCC and control cell lines, CellTiter-Glo viability, 72 h; series mostly up to 46 µM. In short, it runs like this: as §1
Another experiment concerns WaGa. The description is as above. The following applies: MCC and control cell lines, CellTiter-Glo viability, 72 h; series mostly up to 46 µM. The gist of the method: as §1
For another experiment, the system named is C33A. The experiment can be described thus: Primary qHTS to identify gynecologic anti-cancer compounds using libraries of approved drugs and bioactive compounds (AID 1345084). Note: nearly all actives have a fitted effect of over 55% in size. The following applies: Gynecologic cancer cell panel viability, ATPlite luminescence, 48 h; series mostly up to 57.5 µM. In short, it runs like this:
(§2)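 48 h compound exposure at 37 C, 5% CO2; five-point qHTS. ATPlite luminescence readout of cell ATP.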

In the next experiment the test system is CASKI. Described as above. Conditions: Gynecologic cancer cell panel viability, ATPlite luminescence, 48 h; series mostly up to 57.5 µM. In short, it runs like this: as §2
Another experiment concerns Es-2. The description is as above. Conditions: Gynecologic cancer cell panel viability, ATPlite luminescence, 48 h; series mostly up to 57.5 µM. The gist of the method: as §2
For a further experiment, the system named is HeLa. The experiment is described as above. The following applies: Gynecologic cancer cell panel viability, ATPlite luminescence, 48 h; series mostly up to 57.5 µM. In short, it runs like this:
as §2

The next experiment deals with JEG-3. The description is as above. The following applies: Gynecologic cancer cell panel viability, ATPlite luminescence, 48 h; series mostly up to 57.5 µM. The gist of the method:
as §2

Another experiment deals with OV90. Described as above. The following applies: Gynecologic cancer cell panel viability, ATPlite luminescence, 48 h; series mostly up to 57.5 µM. The gist of the method: as §2
The next experiment has as its system PA-1. Described as above. Conditions: Gynecologic cancer cell panel viability, ATPlite luminescence, 48 h; series mostly up to 57.5 µM. In short, it runs like this:
as §2

A further experiment concerns SKOV3. Described as above. Conditions: Gynecologic cancer cell panel viability, ATPlite luminescence, 48 h; series mostly up to 57.5 µM. In short, it runs like this:
as §2

For experiment [3], the system named is NIH3T3. The experiment can be described thus: qHTS assay to identify novel small-molecules to repurpose for Merkel cell carcinoma treatment (AID 1296009). Note: nearly all actives have a fitted effect of over 60% in size. Note: potency is the fitted concentration of half-maximal effect. The following applies: MCC and control cell lines, CellTiter-Glo viability, 72 h; at 44.8 µM (top of the series) unless noted. The gist of the method: as §1
For experiment [4], the system named is Hek293T. Briefly: Primary qHTS to identify gynecologic anti-cancer compounds using libraries of approved drugs and bioactive compounds (AID 1345084). Note: nearly all actives have a fitted effect of over 55% in size. Conditions: Gynecologic cancer cell panel viability, ATPlite luminescence, 48 h, control line for the selectivity index; series mostly up to 57.5 µM. The gist of the method:
as §2

Another experiment concerns CAOV3. The experiment is described as above. The following applies: Gynecologic cancer cell panel viability, ATPlite luminescence, 48 h; series mostly up to 57.5 µM. In short, it runs like this:
as §2

Where “and” joins values, the source holds several entries; their conditions need not be identical. Equal values may be shown once. Records with an inconclusive call do not appear. The source holds several records for some structures; these can differ, active in one and inactive in another. Calls of active or inactive are those of the source. Calls come from the whole dose curve; as a rule, active = well fitted curve in the direction sought with a large enough effect; inconclusive = small, poorly fitted or top-dose-only effect, or another doubt; inactive = no such curve, though single readings can be large; an effect the other way counts as inactive or inconclusive.
% is set by controls: 0 for no effect and ±100 for the full control effect.

On to `O=NN(CCCl)C(=O)NCCCl`, for which, in the experiment with NIH3T3 [1], the max response was 3.76% (inactive) and 1.65% (inactive). Also, the result in the experiment with HACAT was inactive. The outcome with HEK293T [2] was “inactive; activator”. Further, the Potency entry with MCC-13, in the experiment on MCC-26, in the experiment with MKL-1, in the experiment with MKL-2, in the experiment on UISO and in the experiment on WaGa was “inactive” each time. In addition, the Potency result in the experiment on C33A, in the experiment on CASKI, in the experiment with Es-2, with HeLa, with JEG-3 and in the experiment on OV90 was “inactive” each time. The Potency result in the experiment on PA-1 and in the experiment with SKOV3 was “inactive” each time.
Take `Clc1cccc(Cl)c1NC1=NCCN1`: the compound was classed as inactive in the experiment on NIH3T3 [1], in the experiment on HACAT and in the experiment with NIH3T3 [3]. The Potency result in the experiment with MCC-13, in the experiment on MCC-26, in the experiment with MKL-1, with MKL-2, in the experiment with UISO and with WaGa was “inactive” each time. Besides, the Potency entry in the experiment with C33A, with CASKI, with Es-2, with HeLa, in the experiment on Hek293T [4] and with JEG-3 was “inactive” throughout. Besides, the Potency result in the experiment with OV90, with PA-1 and with SKOV3 was “inactive” in each case.
As for `COc1ccc(-c2oc3cc(OC)ccc3c2C(=O)c2ccc(C#N)cc2)cc1`, the result in the experiment with NIH3T3 [1], in the experiment with HACAT, in the experiment with HEK293T [2] and in the experiment with NIH3T3 [3] was inactive. The Potency result in the experiment on MCC-13, in the experiment on MKL-1, in the experiment with UISO and in the experiment on WaGa was “inactive” throughout.
For the compound `CCN(CC)CCCC(C)Nc1nc(C)cc(Nc2ccc3nc(C)cc(N)c3c2)n1` (configuration not stated), the result with NIH3T3 [1], with HACAT and with NIH3T3 [3] was inactive. In addition, the Potency result in the experiment on MCC-13, in the experiment with MCC-26, in the experiment on MKL-1, in the experiment on MKL-2, in the experiment on UISO and in the experiment with WaGa was “inactive” in each case.
For `NC(=O)c1ccc(-c2nc(-c3ccc4c(c3)OCO4)c(-c3ccccn3)[nH]2)cc1`, in the experiment with NIH3T3 [1], the max response is -25.4% (inactive). Further, the result in the experiment on HACAT was inactive. The Potency entry in the experiment on MCC-13, with MCC-26, in the experiment with MKL-1, in the experiment with MKL-2, in the experiment on UISO and in the experiment on WaGa was “inactive” each time.
Consider `NCCc1ccc(O)c(O)c1`, for which the max response with NIH3T3 [1] was 2.44% (inactive) and -9.95% (inactive). Besides, in the experiment on HACAT, the result was inactive. The Potency result in the experiment with MCC-13 was “inactive and 5.31 µM (active)”; with MKL-1, “inactive and 23.7 µM (active)”; in the experiment on MKL-2 it was 18.7 µM (active) and inactive; with UISO, “inactive and 18.8 µM (active)”; in the experiment on WaGa, 11.9 µM (active). The Potency result in the experiment with MCC-26, in the experiment on C33A, in the experiment with CASKI, in the experiment with Es-2, in the experiment on HeLa and with Hek293T [4] was “inactive” throughout. Also, the Potency entry with JEG-3, with OV90 and in the experiment on PA-1 was “inactive” each time.
With `CC(=O)Oc1ccccc1C(=O)O`, in the experiment with NIH3T3 [1], the max response is 0.988% (inactive) and 3.48% (inactive). The outcome in the experiment on HACAT and with HEK293T [2] was inactive. In addition, the Potency result in the experiment with MCC-13, with MKL-1, in the experiment on MKL-2, in the experiment with UISO, in the experiment with WaGa and in the experiment on C33A was “inactive” in each case. Also, the Potency entry in the experiment on CASKI, with Es-2, with HeLa, in the experiment on Hek293T [4], with JEG-3 and in the experiment on OV90 was “inactive” throughout. Moreover, the Potency result with PA-1 and with SKOV3 was “inactive” each time.
`CN(C(=O)c1ccc(F)cc1C(F)(F)F)C1CCN(c2nnc(-c3ccnn3C)c3ccccc23)CC1`: in the experiment on NIH3T3 [1], the max response was -30.1% (inactive) and 3.56% (inactive). In the experiment with HACAT, the call was inactive. For the same compound, the Potency entry in the experiment on MCC-13, in the experiment on MCC-26, in the experiment with MKL-1, in the experiment with MKL-2, in the experiment with UISO and with WaGa was “inactive” throughout. Moreover, the Potency entry with C33A, in the experiment on CAOV3, in the experiment on CASKI, in the experiment on Es-2, with HeLa and in the experiment with Hek293T [4] was “inactive” each time. Further, the Potency entry with JEG-3, in the experiment on OV90, in the experiment with PA-1 and with SKOV3 was “inactive” in each case.
Turning to `CS(=O)(=O)Oc1ccc2c(NC(N)=O)c(C(=O)c3ccc(Cl)cc3Cl)oc2c1`, in the experiment with NIH3T3 [1], the max response was -0.156% (inactive). Moreover, the result in the experiment with HACAT was inactive. Further, the Potency result in the experiment on MCC-13, in the experiment on MCC-26 and in the experiment with UISO was “inactive” each time. The Potency in the experiment with MKL-1 was 8.33 µM (active); with MKL-2 it was 2.96 µM (active); in the experiment with WaGa, 0.833 µM (active).
On to `CCC(C)N(C)C(=O)c1cc2ccccc2c(-c2ccccc2Cl)n1` (configuration not stated), for which the max response in the experiment on NIH3T3 [1] is -14% (inactive). The outcome in the experiment with HACAT was inactive. The Potency entry with MCC-13, in the experiment on MKL-1, in the experiment with MKL-2, with UISO and with WaGa was “inactive” in each case.
Take `COc1nc(-c2ccc3c(c2)OCO3)n(-c2ccc(NC(=O)CSc3ccccc3)cc2)n1`: the max response with NIH3T3 [1] was -26.7% (inactive). In the experiment with HACAT, the compound was called inactive. Further, the Potency entry with MCC-13, in the experiment on MCC-26, in the experiment with MKL-1, with MKL-2, with UISO and in the experiment with WaGa was “inactive” throughout. For the same compound, the Potency entry in the experiment with C33A, with CASKI, in the experiment on Es-2, in the experiment with Hek293T [4], in the experiment with JEG-3 and in the experiment with OV90 was “inactive” in each case. The Potency result in the experiment on PA-1 and in the experiment on SKOV3 was “inactive” in each case.
Consider `COc1ccccc1-c1cccc(-c2c(O)c3cc(C#N)c(Cl)cc3[nH]c2=O)c1`, for which the Potency with NIH3T3 [1] is 21.5 µM (active). Besides, the Potency result with MCC-13, in the experiment with MCC-26, with MKL-1, in the experiment on MKL-2, in the experiment with UISO and in the experiment on WaGa was “inactive” in each case.
As to `CC(C)(C)OC(=O)CN(Cc1ccc(Cl)cc1)Cc1ccc([N+](=O)[O-])s1`, in the experiment on NIH3T3 [1], the max response was 1.62% (inactive). Also, the compound was called inactive in the experiment on HACAT. In addition, the Potency result in the experiment with MCC-13, with MKL-1, in the experiment with UISO and with WaGa was “inactive” each time.
In the case of `CCc1cc(Nc2nccc(-c3c(-c4ccc(OC)c(C(=O)Nc5c(F)cccc5F)c4)nc4ccccn34)n2)c(OC)cc1N1CCC(N2CCN(S(C)(=O)=O)CC2)CC1`, in the experiment on NIH3T3 [1], the max response was -25.3% (inactive). Moreover, the outcome in the experiment on HACAT was inactive. The Potency entry in the experiment on MCC-13, with MCC-26, in the experiment on MKL-1, in the experiment with WaGa, with C33A and in the experiment on CAOV3 was “inactive” throughout. In addition, the Potency entry in the experiment with CASKI, in the experiment on Es-2, with Hek293T [4], in the experiment on JEG-3, in the experiment on OV90 and in the experiment on SKOV3 was “inactive” each time.
For `CO[C@@H]1[C@H](N(C)C(=O)c2ccccc2)C[C@H]2O[C@]1(C)n1c3ccccc3c3c4c(c5c6ccccc6n2c5c31)C(=O)NC4`, the Potency is 1.66 µM (active) with NIH3T3 [1], 2.96 µM (active) with MCC-13 and 4.69 µM (active) in the experiment with MCC-26.

For the origin of these results see PubChem BioAssay (NCATS).
